Source: PubChem BioAssay
Sampled rows, rich in hits. Any-hit rate of the full collection: about 9.3%.
FLuc counter: qHTS profiling assay for firefly luciferase inhibitor/activator using purifed enzyme and Km concentrations of substrates (counterscreen for miR-21 project) | Luciferin 4-monooxygenase (Photinus pyralis), P08659 | purified FLuc, Km substrates, luminescence inhibition | Potency, µM (top dose mostly 57.5 µM), without a hit: at the highest dose activity change, negative = inhibition, most hits filed as inhibitors | hit rate 6.9% among 360,000 | AID 588342, 2011;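 also: plate controls were vehicle for no effect and reference inhibitor for full effect; nearly all actives have a fitted effect of over 55% in size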
Target sequence (P08659 whole entry, looked up): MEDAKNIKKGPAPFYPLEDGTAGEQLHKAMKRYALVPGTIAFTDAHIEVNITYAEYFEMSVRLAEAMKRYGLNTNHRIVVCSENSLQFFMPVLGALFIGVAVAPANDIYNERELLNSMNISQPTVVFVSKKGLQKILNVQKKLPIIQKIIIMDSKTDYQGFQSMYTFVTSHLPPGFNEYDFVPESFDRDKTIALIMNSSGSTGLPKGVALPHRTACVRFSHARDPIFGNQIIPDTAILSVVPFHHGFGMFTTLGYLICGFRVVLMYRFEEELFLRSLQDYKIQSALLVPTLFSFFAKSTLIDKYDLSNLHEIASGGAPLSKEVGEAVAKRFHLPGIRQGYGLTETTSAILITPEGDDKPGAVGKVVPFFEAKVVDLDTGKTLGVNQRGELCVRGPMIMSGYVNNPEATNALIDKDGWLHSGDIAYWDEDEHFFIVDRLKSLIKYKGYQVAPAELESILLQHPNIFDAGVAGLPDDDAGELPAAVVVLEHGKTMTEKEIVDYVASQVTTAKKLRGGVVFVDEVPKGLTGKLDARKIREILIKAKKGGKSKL
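Biochemical qHTS of compounds, final roughly 60 µM downward over six points, against 10 nM purified firefly luciferase using Km concentrations of substrates (10 uM D-luciferin, 10 uM ATP) in Tris acetate pH 7.5 buffer; luminescence output.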
NPC1 prom act: qHTS Assay for NPC1 Promoter Activators. Huh7 NPC1 promoter luciferase reporter, 24 h. Potency, µM (top dose mostly 9.22 µM), without a hit: top-dose activation, most hits filed as activators. hit rate 2.4% among 320,000. AID 485313, 2010; also: % of control where 0% means no effect; nearly all actives have a fitted effect of over 60% in size
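Quantitative HTS used a cell-based reporter: Huh7 cells stably bearing the NPC1 promoter upstream of luciferase were treated with compounds for 24 h, and promoter activation was read as luminescence.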
SMN2 splice enh: qHTS Assay for Enhancers of SMN2 Splice Variant Expression. Potency, µM (titrated, usually from 46.1 µM), without a hit: at the highest dose activity change, positive = activation, hits mostly activators. hit rate 2.8% among 210,000. HEK293 SMN2-luciferase splicing reporter, luminescence, 30-36 h; also: % of control where 0% means no effect; nearly all actives have a fitted effect of over 55% in size
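HEK293 cells carry an SMN2 […]–luciferase reporter in which exon 7 inclusion puts luciferase in frame. Cells were plated 10-12 h before compound addition, then incubated 30-36 h at 37C. ONE-Glo luminescence was read; sodium butyrate at 4.5 mM final served as control.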
ELG1 DNA repair: qHTS screen for small molecules that inhibit ELG1-dependent DNA repair in human embryonic kidney (HEK293T) cells expressing luciferase-tagged ELG1. Potency, µM (doses to about 46.1 µM), for the others: at the top dose activity change, negative = inhibition, usual class: inhibitors. hit rate 2.3% among 330,000. AID 504467, 2011. HEK293T ELG1-luciferase reporter, luminescence, 16 h; DNA damage induced by 5-fluorouridine; also: % is scaled to controls: 0 for no effect and ±100 for the full control effect; nearly all actives have a fitted effect of over 55% in size
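In this reporter screen, reduction of luminescence relative to DMSO vehicle indicated activity. Compounds and 5-fluorouridine were added together to 2,000 cells per well, incubated for 16 hr at 37 °C, then developed with ONE-Glo.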
ELG1 genotoxic: qHTS screen for small molecules that induce genotoxicity in human embryonic kidney (HEK293T) cells expressing luciferase-tagged ELG1 | HEK293T ELG1-luciferase reporter, luminescence, 16 h | Potency, µM (titrated, usually from 46 µM), for inactives: at the top dose activity change, positive = activation, usual class: activators | hit rate 1.3% among 330,000; also: % of control where 0% means no effect; nearly all actives have a fitted effect of over 60% in size
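Quantitative HTS format in 1536-well plates. HEK293T ELG1-luciferase reporter cells receive test compound and are incubated 16 hr at 37 °C, 5% CO2; ONE-Glo added, 30 min room temperature, then luminescence read.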
Rab9 prom act: qHTS Assay for Rab9 Promoter Activators; Huh7 Rab9 promoter-luciferase reporter, luminescence, 24 h; Potency, µM (series often up to 9.22 µM), without a hit: at the highest dose activation, negative = inhibition, most hits filed as activators; hit rate 2.8% among 320,000; also: % of control where 0% means no effect; nearly all actives have a fitted effect of over 60% in size
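Steps: seed 1500 Huh7 Rab9-luc cells per well, rest 2 h at 37 °C; add compound in DMSO; incubate 24 h; add luciferase reagent, 10 min ambient; read luminescence.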
* marks the source's active call; other numbers are inactive results; ? = inconclusive; nt = no result given; [ ] = another dose, or the depositor's remark. Calls follow the shape of the dose curve; as a rule, active = well fitted curve in the direction sought with a large enough effect; inconclusive = small, poorly fitted or top-dose-only effect, or another doubt; inactive = no such curve, though single readings can be large; an effect the other way counts as inactive or inconclusive. Potency is read from the fitted curve at half-maximal effect.

SMILES	FLuc counter	NPC1 prom act	SMN2 splice enh	ELG1 DNA repair	ELG1 genotoxic	Rab9 prom act
CN1CCN(S(=O)(=O)c2ccc3c(c2)OCCO3)CC1	2%	-1%	3%	6%	0%	-4%
COc1ccc(/C=N/NC(=O)Cc2cccs2)cc1	17µM*	?	nt	?	?	?
Cc1sc(NC(=O)C2CC(Cl)=CCC2C(=O)O)c(C#N)c1C (stereo unspecified)	?	-3%	-4%	5%	-4%	-2%
O=C(c1ccccc1)C1Oc2ccccc2C2CC(c3cccs3)=NN12 (stereo unspecified)	1%	-1%	nt	-2%	5%	-10%
O=C(NC(=S)NC1CCS(=O)(=O)C1)c1cccs1 (stereo unspecified)	4%	-3%	-7%	2%	2%	0%
Cc1cn(-c2ccccc2)c(C)c1/C=N\Nc1nc(N2CCOCC2)nc(N2CCOCC2)n1	19µM*	-2%	0%	8.2µM*	-5%	8%
COc1cc(O)oc1C=Nc1ccc(Cl)cc1	-12%	-4%	-6%	-8%	1%	0%
COc1ccccc1C(=O)Nc1ccccc1N1CCCCC1	-7%	-6%	nt	?	0%	-7%
Cc1ccn2c(=O)nc(SCC(=O)c3ccccc3)nc2c1	15µM*	?	nt	?	?	?
O=C(Cn1cnc2c(oc3ccccc32)c1=O)c1ccccc1	15µM*	2.5µM*	?	?	?	?
CN(Cc1nccs1)C(=O)c1ccc2nc(Cc3ccccc3F)oc2c1	3%	1%	nt	?	-2%	0%
O=C(NCCSCc1ccco1)Nc1ccc(Cl)cc1	11µM*	nt	?	nt	nt	nt
Cc1cc(C(=O)CN2CCC(C)CC2)c(C)n1-c1ccc(F)cc1	9.5µM*	?	13µM*	?	?	1.4µM*
CCC(=O)c1ccc(OCC(=O)Nc2nc(C)cs2)cc1	nt	nt	nt	?	4%	nt
CCOC(=O)c1sc(-c2ccccc2)cc1NC(=O)Nc1ccc([N+](=O)[O-])cc1	3%	-6%	18%	6.5µM*	?	-7%
Cc1ccccc1-c1nnc(SCc2ccccc2F)o1	1.9µM*	3.2µM*	13µM*	?	?	3.5µM*
COc1ccc(-n2nnnc2SCc2nc3ccccc3s2)cc1	11µM*	14%	-6%	?	16µM*	?
CSc1ccccc1-c1nnc(-c2ccc(Cl)cc2Cl)o1	2.1µM*	?	?	?	?	3.2µM*
COCc1cc([C@@H]2C[C@H]3CN(c4ccccc4)C(=O)[C@]34CCCN24)ccc1OC	-1%	-6%	nt	15µM*	-4%	-11%
COc1cccc(-c2nn(-c3ccc(C)cc3)cc2C(=O)N(C)CC(=O)Nc2cccc(F)c2)c1	8.5µM*	-3%	nt	13µM*	-13%	-7%
CNC(=S)N/N=C/c1ccc(-c2ccc(C(=O)O)cc2)o1	17µM*	?	nt	?	?	30%
CC(=O)c1ccc(NC(=O)c2sc3nc(C)c(C)c(C)c3c2N)cc1	0.48µM*	0.56µM*	nt	?	3.7µM*	0.79µM*
O=C(CCSCc1cccc(Cl)c1)NC1CCCC1	-5%	-3%	-1%	23%	0%	1%
COc1ccc(Cl)cc1C(=O)N1CCC2(CC1)CC(=O)c1ccccc1O2	1%	-2%	nt	-19%	-4%	-4%
O=C(/C=C/c1ccco1)NC(=S)Nc1ccccc1O	?	?	?	?	13%	4µM*
SMILES	FLuc counter	NPC1 prom act	SMN2 splice enh	ELG1 DNA repair	ELG1 genotoxic	Rab9 prom act
CCNc1nc2c(c(=O)[nH]c(=O)n2C)n1Cc1ccc(F)cc1	2%	0%	?	?	23µM*	-2%
Cc1ccc(O)c(CNc2ccccn2)c1	?	20%	18%	?	15%	28%
Cc1cc(C)c(S(=O)(=O)N2CCOC2CNC(=O)C(=O)NCCCN2CCCC2=O)c(C)c1 (stereo unspecified)	5%	1%	nt	-2%	1%	3%
Cn1cccc1Cc1nnc(SCC(=O)NCC2CCCO2)n1CCc1ccccc1 (stereo unspecified)	2%	1%	5%	-11%	-1%	-3%
Cc1nc2oc3ccc(F)cc3c(=O)c2cc1C(=O)NC(C)(C)C	?	1%	?	?	?	15%
COC(=O)c1c(C)[nH]c(C=O)c1-c1ccccc1	13µM*	27%	nt	?	?	?
O=C(Cc1csc(NC(=O)Nc2cccc(Cl)c2)n1)NCc1cccnc1	6.7µM*	11%	nt	-29%	-8%	14%
Cn1/c(=N/NC(=O)c2ccccc2F)sc2ccccc21	15µM*	?	?	?	?	2.8µM*
CN1CCc2c(sc3c2C(=O)NC(c2ccc4c(c2)OCO4)N3)C1 (stereo unspecified)	2%[2.3 µM]	1%	28%	-3%	0%	-4%
CCCc1nc(Nc2nc3ccccc3o2)nc(C)c1C(=O)OCC	2.7µM*	?	?	?	?	1.8µM*
C=CCc1ccc(OCc2ccc(C(=O)O)o2)c(OC)c1	4.8µM*	?	nt	?	?	?
Cc1oc(S(=O)(=O)N2CCOCC2)cc1C(=O)Nc1ccc(F)cc1	-2%	4%	nt	23µM*	-4%	1%
CN(C(=O)CSc1ncnc2sc(-c3ccccc3)cc12)C1CCS(=O)(=O)C1 (stereo unspecified)	17µM*	-1%	-47%	?	-6%	9%
CCN1CCc2c(C#N)c(N3CCCCC3)nc(NCc3ccccc3)c2C1	5%	nt	-15%	nt	nt	nt
CCOc1cc(/C=N/NC(=O)C(N)=O)cc(Br)c1O	0%	2%	3%	?	0%	-6%
Cc1ccc(N(CC(=O)NCC2CCCO2)S(C)(=O)=O)cc1Cl (stereo unspecified)	6%	1%	-7%	6%	2%	-11%
N#Cc1c(/N=C/c2cccs2)sc2c1CCCCC2	0.38µM*	3.5µM*	-24%	?	0.52µM*	2µM*
Cc1ccc(-c2nnc(SCC#CCOC(=O)c3ccco3)o2)cc1	17µM*	5%	-2%	0%	?	?
